Columns and labels:
Assay in all cases: thermal shift delta Tm vs DMSO control; higher = stronger stabilization (binding)
Conditions in all cases: 12.5 µM; protein concentration 2 µM
[1] = tested on: LOC_OS02G45750-cb003
Method in brief: (§1)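 Purified, E. coli-expressed rice kinase domain constructs were tested by differential scanning fluorimetry in 96-well plates: 19.5 μl of 2 μM kinase in 100 mM potassium phosphate pH 7.5, 150 mM NaCl, 10% glycerol, 5 × SYPRO Orange, plus compound in DMSO. Fluorescence was read from 25°C to 95°C at 0.05°C/s. Melting temperatures came from Boltzmann fits, and the shift is the triplicate mean relative to protein with DMSO alone.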

[2] = tested on: LOC_OS02G54510-cb004
Method in brief: as §1

[3] = tested on: LOC_OS03G04050-cb001
Method in brief: as §1

[4] = tested on: LOC_OS03G12390-cb001
Method in brief: as §1

[5] = tested on: LOC_OS03G27990-cb004
Method in brief: as §1

[6] = tested on: LOC_OS03G50450-cb001
Method in brief: as §1

[7] = tested on: LOC_OS03G50810-cb003
Method in brief: as §1

[8] = tested on: LOC_OS04G35114-cb001
Method in brief: as §1

[9] = tested on: T1, LOC_OS04G38480-cb003
T1 sequence (whole entry): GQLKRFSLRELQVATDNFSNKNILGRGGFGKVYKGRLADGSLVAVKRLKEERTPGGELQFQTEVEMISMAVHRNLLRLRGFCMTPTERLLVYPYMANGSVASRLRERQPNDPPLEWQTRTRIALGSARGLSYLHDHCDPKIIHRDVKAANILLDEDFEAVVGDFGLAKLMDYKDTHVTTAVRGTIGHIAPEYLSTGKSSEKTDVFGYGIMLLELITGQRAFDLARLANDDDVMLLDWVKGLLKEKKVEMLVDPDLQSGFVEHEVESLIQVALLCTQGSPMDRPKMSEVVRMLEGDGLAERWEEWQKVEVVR
Method in brief: as §1

[10] = tested on: T2, LOC_OS04G41100-cb001
T2 sequence (whole entry): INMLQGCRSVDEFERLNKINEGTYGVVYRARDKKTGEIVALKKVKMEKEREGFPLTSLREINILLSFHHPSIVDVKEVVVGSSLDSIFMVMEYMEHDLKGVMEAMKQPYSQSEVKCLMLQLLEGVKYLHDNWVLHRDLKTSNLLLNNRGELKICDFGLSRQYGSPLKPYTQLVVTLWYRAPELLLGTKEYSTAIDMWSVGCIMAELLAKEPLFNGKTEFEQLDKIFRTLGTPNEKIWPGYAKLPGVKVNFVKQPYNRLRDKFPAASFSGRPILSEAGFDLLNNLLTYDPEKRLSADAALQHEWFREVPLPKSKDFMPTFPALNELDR
Method in brief: as §1

[11] = tested on: LOC_OS04G57630-cb004
Method in brief: as §1

[12] = tested on: LOC_OS05G07850-cb002
Method in brief: as §1

[13] = tested on: LOC_OS05G16824-cb004
Method in brief: as §1

[14] = tested on: LOC_OS05G28520-cb001
Method in brief: as §1

[15] = tested on: LOC_OS05G30820-cb001
Method in brief: as §1

[16] = tested on: LOC_OS05G43570-cb004
Method in brief: as §1

[17] = tested on: LOC_OS06G16330-cb003
Method in brief: as §1

[18] = tested on: T3, LOC_OS06G22820-cb001
T3 sequence (whole entry): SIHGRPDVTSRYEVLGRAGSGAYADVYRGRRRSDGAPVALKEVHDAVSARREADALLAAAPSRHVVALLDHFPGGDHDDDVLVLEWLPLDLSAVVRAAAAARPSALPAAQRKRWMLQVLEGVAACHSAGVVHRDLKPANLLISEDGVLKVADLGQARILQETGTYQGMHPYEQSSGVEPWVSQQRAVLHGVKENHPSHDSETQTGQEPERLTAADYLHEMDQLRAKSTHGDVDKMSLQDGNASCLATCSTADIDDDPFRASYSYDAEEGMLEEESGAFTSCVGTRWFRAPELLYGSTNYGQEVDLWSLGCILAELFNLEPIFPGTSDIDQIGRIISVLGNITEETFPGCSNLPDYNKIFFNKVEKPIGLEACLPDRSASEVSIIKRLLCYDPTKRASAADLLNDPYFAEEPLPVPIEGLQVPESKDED
Method in brief: as §1

[19] = tested on: LOC_OS07G06570-cb004
Method in brief: as §1

[20] = tested on: LOC_OS07G07230-cb001
Method in brief: as §1

Sequence of LOC_OS06G16330-cb003 (as listed by the source): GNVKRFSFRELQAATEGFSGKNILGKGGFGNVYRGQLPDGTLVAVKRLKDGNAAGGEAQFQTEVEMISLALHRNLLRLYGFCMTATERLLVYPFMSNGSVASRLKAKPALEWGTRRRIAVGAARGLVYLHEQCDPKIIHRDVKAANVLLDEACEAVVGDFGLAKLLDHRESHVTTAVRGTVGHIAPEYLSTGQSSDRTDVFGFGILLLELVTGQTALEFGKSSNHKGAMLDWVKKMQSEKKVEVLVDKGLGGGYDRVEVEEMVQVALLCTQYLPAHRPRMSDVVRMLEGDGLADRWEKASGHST

Compound | thermal shift delta Tm [1] | thermal shift delta Tm [2] | thermal shift delta Tm [3] | thermal shift delta Tm [4] | thermal shift delta Tm [5] | thermal shift delta Tm [6] | thermal shift delta Tm [7] | thermal shift delta Tm [8] | thermal shift delta Tm [9] | thermal shift delta Tm [10] | thermal shift delta Tm [11] | thermal shift delta Tm [12] | thermal shift delta Tm [13] | thermal shift delta Tm [14] | thermal shift delta Tm [15] | thermal shift delta Tm [16] | thermal shift delta Tm [17] | thermal shift delta Tm [18] | thermal shift delta Tm [19] | thermal shift delta Tm [20]
Cc1c(NC(=O)c2ccc(C(C)(C)C)cc2)cccc1-c1cn(C)c(=O)c(Nc2ccc(C(=O)N3CCOCC3)cc2)n1 | 1.07 °C | 0.28 °C | 0.82 °C | 1.85 °C | 0.51 °C | 0.69 °C | 0.7 °C | 0.72 °C | 0.87 °C | 0.43 °C | 0.37 °C | 0.29 °C | 0.48 °C | 0.5 °C | 0.18 °C | 0.64 °C | 0.07 °C | 0.84 °C | 1.05 °C | -0.21 °C
C[C@]1(O)C[C@@H](c2nc(-c3ccc4ccc(-c5ccccc5)nc4c3)c3c(N)nccn32)C1 [Linsitinib (OSI-906)] | 0.76 °C | 0.75 °C | 0.57 °C | 0.37 °C | 0.12 °C | 0.28 °C | 0.6 °C | 3.89 °C | 1.28 °C | 0.85 °C | 0.91 °C | 1.48 °C | 1.1 °C | 0.92 °C | 0.67 °C | 0.81 °C | 0.92 °C | 0.94 °C | 1.13 °C | 0.34 °C
CN1CCN(c2ccc3nc(-c4c(N)c5c(F)cccc5[nH]c4=O)[nH]c3c2)CC1 [Dovitinib (TKI-258, CHIR-258)] | 13 °C | 0.96 °C | 0.58 °C | 2.88 °C | 4.19 °C | 2.43 °C | 4.84 °C | 7.2 °C | 1.57 °C | 0.95 °C | 1.24 °C | 6.74 °C | 12.6 °C | 1.08 °C | 0.71 °C | 0.77 °C | 3.64 °C | 0.56 °C | 1.13 °C | 0.36 °C
CCOc1ccn(-c2ccc(F)cc2)c(=O)c1C(=O)Nc1ccc(Oc2ccnc(N)c2Cl)c(F)c1 | 1.27 °C | 0.13 °C | 0.16 °C | 0.96 °C | 0.05 °C | 0.3 °C | 0.47 °C | 1.17 °C | 1.53 °C | 2.01 °C | 0.68 °C | 11.6 °C | 1.29 °C | 0.56 °C | 0.42 °C | 1.2 °C | 4.26 °C | 0.43 °C | 0.64 °C | 0.01 °C
c1cncc(CN2CCC(n3ncc4c(N5CCOCC5)nc(-c5ccc6[nH]ccc6c5)nc43)CC2)c1 | 0.03 °C | -0.13 °C | 0.22 °C | -0.05 °C | 0.01 °C | 0.14 °C | 0.65 °C | 0.3 °C | 0.67 °C | 0.58 °C | 0.55 °C | 0.6 °C | -2.75 °C | 0.6 °C | 0.62 °C | -0.19 °C | -0.3 °C | 0.42 °C | 0.64 °C | 0.16 °C
CCOc1cc2ncc(C#N)c(Nc3ccc(OCc4ccccn4)c(Cl)c3)c2cc1NC(=O)/C=C/CN(C)C [Neratinib (HKI-272)] | 4.68 °C | 0.16 °C | 0.41 °C | 0.55 °C | 1.01 °C | 0.39 °C | 1.2 °C | 5.53 °C | 1.27 °C | 0.15 °C | 1.3 °C | 2.1 °C | -0.55 °C | 0.73 °C | 0.56 °C | 0.35 °C | 0.45 °C | 0.9 °C | 1.96 °C | 0.81 °C
CC[C@@H]1C(=O)N(C)c2cnc(Nc3ccc(C(=O)NC4CCN(C)CC4)cc3OC)nc2N1C1CCCC1 | 1.12 °C | 0.21 °C | 0.16 °C | 2.23 °C | -0.16 °C | -0.26 °C | 0.11 °C | 0.67 °C | -0.31 °C | 0.39 °C | -0.45 °C | 0.42 °C | 1.14 °C | 0.12 °C | 0.28 °C | 0.24 °C | 0.39 °C | 0.4 °C | 0.75 °C | 0.09 °C
C[C@@H](Oc1cc(-c2cnn(C3CCNCC3)c2)cnc1N)c1c(Cl)ccc(F)c1Cl | 5.46 °C | 0.63 °C | 0.35 °C | 1.31 °C | 0.48 °C | 0.08 °C | 2.49 °C | 5.73 °C | 3.79 °C | 0.57 °C | 3.33 °C | 9.7 °C | 4.65 °C | 0.26 °C | 0.39 °C | 0.21 °C | 10.8 °C | 0.95 °C | 0.69 °C | 0.31 °C
O=C1NC(=O)/C(=C/c2ccc(-c3ccc(F)cc3O)o2)S1 | 2.33 °C | 0.67 °C | 1.72 °C | 5.37 °C | 1.51 °C | 3.59 °C | 2.55 °C | 4.85 °C | 4.16 °C | 1.17 °C | 1.54 °C | 6.53 °C | 3.79 °C | 1.52 °C | 1.01 °C | 2.03 °C | 3.28 °C | 2.41 °C | 1.83 °C | 0.13 °C
Cc1cc(Nc2ncnc3ccc(-c4ccc(CNCCS(C)(=O)=O)o4)cc23)ccc1Oc1ccn2ncnc2c1 [HER2-Inhibitor-1] | 2.59 °C | 0.24 °C | 0.79 °C | 0.49 °C | 0.37 °C | 0.76 °C | 1.21 °C | 4.39 °C | 1.57 °C | 0.72 °C | 2.09 °C | 6.61 °C | 2.73 °C | 1.2 °C | 0.57 °C | 0.41 °C | 3.81 °C | 0.78 °C | 1.57 °C | 0.55 °C
O=C(c1cccc(Cl)c1F)N1CCN(Cc2cccc(Nc3nccs3)n2)CC1 | 0.38 °C | 0.15 °C | 0.55 °C | 0.36 °C | 0.38 °C | 0.14 °C | 1.09 °C | 7 °C | 2.88 °C | 0.42 °C | 1.01 °C | 7.36 °C | 3.48 °C | 1.87 °C | 0.31 °C | -0.14 °C | 10.8 °C | 0.57 °C | 1.24 °C | 0 °C
Cc1ccc(C(=O)Nc2cccc(C(F)(F)F)c2)cc1Nc1nc(-c2cccnc2)nc2c1cnn2C | 0.71 °C | 1.84 °C | 0.36 °C | 1.07 °C | 0.25 °C | 0.79 °C | 0.32 °C | 0.29 °C | 0.47 °C | 0.58 °C | 0.31 °C | 0.03 °C | -1.61 °C | 0.44 °C | 0.9 °C | 1.18 °C | 1.09 °C | 0.98 °C | 1.07 °C | 0.06 °C
